Among the data in PubChem BioAssay are composite z-score, composite Z-score and z-score values, retold here.

Each structure is given as a SMILES string. Activity calls are given as the source filed them.

The target of one assay is Albumin (Bos taurus) (UniProt P02769). Put plainly: compounds binding labelled BSA control protein – biochemical, small-molecule microarray, Alexa647 label, 635/667 nm fluorescence, artefact control for SMM control protein annotation, profiling panel (AID 1118).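 Further: score merges 667 nm emission intensity and signal-to-noise per printed compound spot.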 The following applies: BSA-A647 binding, fluorescence 635 nm, higher = more signal.
Albumin (Bos taurus), sequence (P02769 whole entry, looked up): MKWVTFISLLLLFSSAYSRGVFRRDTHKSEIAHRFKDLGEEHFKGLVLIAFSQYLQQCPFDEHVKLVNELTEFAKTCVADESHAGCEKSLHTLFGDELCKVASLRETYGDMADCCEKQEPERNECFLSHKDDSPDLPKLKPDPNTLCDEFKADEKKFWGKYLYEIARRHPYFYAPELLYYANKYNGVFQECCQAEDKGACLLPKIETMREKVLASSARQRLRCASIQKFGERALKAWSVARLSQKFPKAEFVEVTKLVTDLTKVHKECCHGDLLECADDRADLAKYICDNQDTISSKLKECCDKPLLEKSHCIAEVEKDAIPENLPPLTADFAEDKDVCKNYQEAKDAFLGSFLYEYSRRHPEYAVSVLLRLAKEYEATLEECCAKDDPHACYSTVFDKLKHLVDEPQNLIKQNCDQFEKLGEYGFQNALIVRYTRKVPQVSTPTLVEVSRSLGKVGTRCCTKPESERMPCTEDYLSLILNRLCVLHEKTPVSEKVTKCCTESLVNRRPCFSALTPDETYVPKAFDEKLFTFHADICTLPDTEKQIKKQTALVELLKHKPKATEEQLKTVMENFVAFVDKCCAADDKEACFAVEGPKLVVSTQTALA
Assay [1] is described as follows: probe aXIP binding to arrayed compounds – biochemical, NeuroSMM set, 635/667 nm fluorescence, primary screen (AID 1119).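 Further: probe is the protein aXip251-270 applied at 1 µg/mL to compound-printed slides; binding of probe to printed compounds measured as 667 nm fluorescence plus signal to noise.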 The following applies: small-molecule microarray, higher = more signal, called active from +8 up or from −8 down.
A short description of assay [2]: probe aNOTCH3 binding on compound microarray – biochemical, small-molecule microarray, 635/667 nm fluorescence, primary screen (AID 1120).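 Further: probe is a biotin-tagged antibody raised against NOTCH3 rather than NOTCH3 protein; score merges spot fluorescence near 667 nm with spot signal to noise.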 The following applies: higher = more signal.
Assay [3] can be described thus: probe aNOTCH2 binding on compound microarray – biochemical, small-molecule microarray, 635/667 nm fluorescence, primary screen (AID 1121).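 Further: score merges feature fluorescence read at 667 nm with its signal to noise.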 The note with it: higher = more signal.
In assay [4] the target is Carbonic anhydrase 2 (Homo sapiens) (UniProt P00918). Put plainly: compounds binding carbonic anhydrase 2 – biochemical, small-molecule microarray, Alexa647-labelled CAII, profiling panel (AID 1122). The following applies: CAII-A647 binding fluorescence, higher = more signal.
A short description of assay [5]: COS7 lysate on small-molecule microarray, probe aHis, 635 nm (AID 1123).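 Further: z-score combines 667nm fluorescence intensity with signal-to-noise per printed compound spot.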 The following applies: COS7 cell lysate, fluorescence, higher = more signal.
Assay [6] can be described thus: probe aLAP1 signal on lysate-treated microarray – cell lysate, small-molecule microarray, COS7 lysate, primary screen (AID 1124).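 Further: lysate comes from COS7 cells expressing LAP1 and is applied at 0.3 µg/mL; score merges spot fluorescence near 667 nm with signal-to-noise over triplicate slides.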 The following applies: probe aLAP1, fluorescence, higher = more signal.
The next assay relates to Sam68 (KHDRBS1). Put plainly: compounds binding KHDRBS1 protein – biochemical, small-molecule microarray, 635 nm fluorescence, primary screen (AID 1125).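 Further: score merges 667 nm channel intensity with signal to noise over triplicate slides.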 The following applies: higher = more signal.
The subject of assay [7] is Chordin-like protein 2 (CHRDL2). In words: compounds binding chordin-like 2 – biochemical, small-molecule microarray, 635 nm fluorescence, primary screen (AID 1126).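 Further: printed compound slides probed with Chrdl2 protein at 4 µg/mL for 1 h at 4 C; score merges 667 nm emission intensity with signal to noise over three replicate slides.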 The following applies: fluorescence 635 nm, higher = more signal.
In assay [8] the target is Concanavalin-A (Canavalia ensiformis) (UniProt P02866). Put plainly: compounds binding concanavalin A lectin – biochemical, small-molecule microarray, Alexa647 label, 635 nm, artefact control for SMM control protein annotation, primary screen (AID 1127).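 Further: z combines 667 nm emission intensity with signal-to-noise across three replicate slides.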 The following applies: ConA-A647 binding fluorescence, higher = more signal.
Concanavalin-A (Canavalia ensiformis), sequence (P02866 whole entry, looked up): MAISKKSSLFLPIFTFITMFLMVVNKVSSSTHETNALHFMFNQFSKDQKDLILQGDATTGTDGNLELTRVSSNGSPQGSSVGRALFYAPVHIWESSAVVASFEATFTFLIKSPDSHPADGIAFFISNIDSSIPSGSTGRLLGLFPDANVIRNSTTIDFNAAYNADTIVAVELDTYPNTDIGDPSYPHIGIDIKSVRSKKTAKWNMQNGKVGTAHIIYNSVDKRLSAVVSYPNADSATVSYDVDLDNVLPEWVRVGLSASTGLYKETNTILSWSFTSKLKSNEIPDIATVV
Assay [9] in a line: compounds binding Alexa647 anti-His antibody – biochemical, small-molecule microarray, 635 nm fluorescence, artefact control for SMM control protein annotation, primary screen (AID 1128).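 Further: score merges feature fluorescence with signal-to-noise for each printed compound spot.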 The note with it: higher = more signal.
The test system of assay [10] is Human papillomavirus type 1a E7 protein (residues 1-88). Put plainly: HPV1a E7 small-molecule binders, primary screen, biochemical, small-molecule microarray, residues 1-88, 635 nm (AID 1129). The following applies: small-molecule microarray binding, fluorescence 635 nm; higher = more signal.
In assay [11] the target is Focal adhesion kinase 1 (Homo sapiens) (UniProt Q05397). In words: PTK2 protein binding on printed compound slides – biochemical, small-molecule microarray, 635/667 nm fluorescence, BSA, DTT, primary screen (AID 1130).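 Further: composite of spot emission at 667 nm and signal to noise over triplicate slides.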 The following applies: 635 nm fluorescence, higher = more signal.
Focal adhesion kinase 1 (Homo sapiens), sequence (Q05397 whole entry, looked up): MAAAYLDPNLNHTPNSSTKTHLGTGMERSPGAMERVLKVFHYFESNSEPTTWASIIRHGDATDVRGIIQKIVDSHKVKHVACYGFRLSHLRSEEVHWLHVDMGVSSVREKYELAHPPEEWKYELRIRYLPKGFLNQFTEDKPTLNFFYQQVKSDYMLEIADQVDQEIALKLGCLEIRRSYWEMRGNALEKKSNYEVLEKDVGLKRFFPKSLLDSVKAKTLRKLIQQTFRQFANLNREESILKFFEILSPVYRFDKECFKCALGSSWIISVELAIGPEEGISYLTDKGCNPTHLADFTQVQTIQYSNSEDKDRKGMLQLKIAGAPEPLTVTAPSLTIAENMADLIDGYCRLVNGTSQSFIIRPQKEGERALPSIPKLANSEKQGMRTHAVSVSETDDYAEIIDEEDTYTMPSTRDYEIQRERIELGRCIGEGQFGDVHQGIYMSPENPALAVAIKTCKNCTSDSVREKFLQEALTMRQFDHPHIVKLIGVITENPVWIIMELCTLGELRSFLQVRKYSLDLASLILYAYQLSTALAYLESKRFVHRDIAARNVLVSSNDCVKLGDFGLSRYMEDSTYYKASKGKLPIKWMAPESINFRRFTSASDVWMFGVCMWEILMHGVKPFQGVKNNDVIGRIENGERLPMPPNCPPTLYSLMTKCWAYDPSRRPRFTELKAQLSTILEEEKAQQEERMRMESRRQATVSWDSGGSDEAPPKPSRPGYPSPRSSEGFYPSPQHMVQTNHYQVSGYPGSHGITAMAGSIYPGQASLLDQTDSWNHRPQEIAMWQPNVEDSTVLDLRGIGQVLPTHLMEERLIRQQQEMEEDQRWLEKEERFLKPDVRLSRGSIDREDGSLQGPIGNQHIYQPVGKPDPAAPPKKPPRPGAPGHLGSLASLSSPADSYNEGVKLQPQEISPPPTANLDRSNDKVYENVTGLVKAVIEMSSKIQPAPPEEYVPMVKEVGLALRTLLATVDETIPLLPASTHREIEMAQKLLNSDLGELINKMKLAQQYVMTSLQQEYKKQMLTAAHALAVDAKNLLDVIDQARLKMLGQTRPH
Assay [12] has as its system Fibrinogen (Alexa647-labelled). In words: Alexa647-fibrinogen binding to printed small molecules – biochemical, small-molecule microarray, 635/667 nm fluorescence, artefact control for SMM control-protein annotation, profiling panel (AID 1131).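 Further: z-score merges 667 nm fluorescence with per-spot signal-to-noise over triplicate slides.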 The following applies: fibrinogen-A647 binding fluorescence, higher = more signal.
Assay [13] has as its target Follistatin (Homo sapiens) (UniProt P19883). Put plainly: FST protein binding to printed compounds – biochemical, small-molecule microarray, 635/667 nm fluorescence, primary screen (AID 1132). The following applies: 635 nm fluorescence, higher = more signal.
Assay [14] addresses Fibroblast growth factor 2 (Homo sapiens) (UniProt P09038). Put plainly: basic fibroblast growth factor binding to printed compounds – biochemical, small-molecule microarray, 635/667 nm fluorescence, primary screen (AID 1133). The note with it: FGF2, fluorescence 635/667, higher = more signal.
The nature of assay [15]: JC-1 mitochondrial potential readout, lung cancer cells – cell-based, A549, JC-1 fluorescence, basal, 24 h, 100 nL, profiling panel (AID 1138).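 Further: A549 lung adenocarcinoma cells under basal conditions with no added stimulus; test concentration not given here.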 The note with it: higher = more signal.
For another assay, the system named is Lefty1. In words: Lefty1 protein binding to printed compounds – biochemical, small-molecule microarray, 635/667 nm fluorescence, primary screen (AID 1139). The note with it: fluorescence 635/667, higher = more signal.
In assay [16] the test system is wheat germ agglutinin (Triticum aestivum), Alexa647-labelled. In words: Alexa647-WGA lectin binding to printed small molecules – biochemical, small-molecule microarray, 635/667 nm fluorescence, artefact control for SMM control-protein annotation, profiling panel (AID 1140).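 Further: score merges 667 nm feature emission with signal to noise over triplicate slides.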 The following applies: WGA-A647 binding, 635 nm fluorescence, higher = more signal.
Assay [17] addresses Luciferin 4-monooxygenase (Photinus pyralis) (UniProt P08659). Put plainly: inhibition of purified Photinus pyralis luciferase – biochemical, luminescence, purified enzyme, 2006 set, primary screen (AID 1141).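 Further: cell-free assay with purified firefly luciferase at 100 ng per well in PBS; test concentration not given here.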 The following applies: purified firefly luciferase, SteadyGlo luminescence, 30 min; higher = more signal, called active from +8 up or from −8 down.

Follistatin (Homo sapiens), sequence (P19883 whole entry, looked up): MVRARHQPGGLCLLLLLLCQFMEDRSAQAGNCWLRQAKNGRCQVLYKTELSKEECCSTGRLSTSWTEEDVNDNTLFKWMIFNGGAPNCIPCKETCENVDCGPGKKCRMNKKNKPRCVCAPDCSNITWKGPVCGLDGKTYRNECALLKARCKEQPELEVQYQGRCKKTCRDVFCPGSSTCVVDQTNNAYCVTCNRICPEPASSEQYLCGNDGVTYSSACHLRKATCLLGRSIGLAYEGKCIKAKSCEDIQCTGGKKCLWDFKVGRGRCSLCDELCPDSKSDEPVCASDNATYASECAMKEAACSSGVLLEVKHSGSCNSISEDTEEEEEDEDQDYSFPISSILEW
Luciferin 4-monooxygenase (Photinus pyralis), sequence (P08659 whole entry, looked up): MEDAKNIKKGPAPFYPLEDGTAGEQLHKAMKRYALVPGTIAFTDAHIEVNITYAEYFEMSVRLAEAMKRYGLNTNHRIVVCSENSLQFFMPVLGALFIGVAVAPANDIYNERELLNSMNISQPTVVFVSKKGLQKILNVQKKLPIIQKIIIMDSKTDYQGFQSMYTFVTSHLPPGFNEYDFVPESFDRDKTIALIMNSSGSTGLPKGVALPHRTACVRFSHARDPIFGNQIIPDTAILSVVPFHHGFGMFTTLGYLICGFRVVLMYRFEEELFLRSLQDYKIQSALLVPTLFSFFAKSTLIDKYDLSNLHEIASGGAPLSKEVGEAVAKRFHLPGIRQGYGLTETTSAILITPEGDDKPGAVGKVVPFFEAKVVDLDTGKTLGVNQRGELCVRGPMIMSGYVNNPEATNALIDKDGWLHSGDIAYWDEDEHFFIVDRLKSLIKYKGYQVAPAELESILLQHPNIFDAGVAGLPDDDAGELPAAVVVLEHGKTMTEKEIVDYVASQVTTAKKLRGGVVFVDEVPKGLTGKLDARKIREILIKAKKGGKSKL
Fibroblast growth factor 2 (Homo sapiens), sequence (P09038 whole entry, looked up): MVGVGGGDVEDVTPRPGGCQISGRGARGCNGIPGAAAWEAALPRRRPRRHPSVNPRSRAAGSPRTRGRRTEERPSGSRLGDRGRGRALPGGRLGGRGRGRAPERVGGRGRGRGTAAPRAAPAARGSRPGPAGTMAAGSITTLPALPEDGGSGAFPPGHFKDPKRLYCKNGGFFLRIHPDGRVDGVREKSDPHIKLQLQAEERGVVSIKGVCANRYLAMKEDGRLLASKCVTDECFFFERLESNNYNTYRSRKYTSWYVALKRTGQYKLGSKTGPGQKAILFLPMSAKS

On to `C=C(CCCC)/C(=C/C[C@H](OC(=O)c1ccncc1)c1ccc(CO)o1)c1cnc2ccccc2c1`, for which the composite z-score is 0.295 in the assay with Albumin (Bos taurus); 0.227 in [2]; -0.0942 in assay [3]; 0.84 in assay [4]; 0.368 in [5]; 0.0647 in assay [6]. For the same compound, the composite z-score in the assay with Sam68 (KHDRBS1) was 1.3; in [7], 0.699; in assay [8] it was 1.04; in assay [9], 0.475; in assay [10], 1.18; in assay [11], 0.291. Also, the composite z-score in [12] is 0.0311; in assay [13] it was 1.38; in [14] it was 0.722; with Lefty1, 1.38; in [16], 1.28. In addition, the composite Z-score in assay [1] was -0.0961 (inactive). For the same compound, the z-score is 1.45 in assay [15] and -2.94 (inactive) in [17].
As for `COc1ccc([Si](C)(C)[C@H]2[C@H](CCO)O[C@@]3(C(=O)N(Cc4ccc(N5C(=O)c6cccc7cccc5c67)cc4)c4ccccc43)[C@@H]2C)cc1`, the composite z-score was 0.258 with Albumin (Bos taurus); -0.214 in assay [2]; -0.123 in [3]; 0.346 in assay [4]; 0.249 in assay [5]; 0.0741 in assay [6]. For the same compound, the composite z-score is -0.465 with Sam68 (KHDRBS1); -1.06 in assay [7]; 0.609 in [8]; 0.21 in [9]; -0.141 in assay [10]; -0.266 in assay [11]. Also, the composite z-score in [12] was 0.193; in [13], -0.771; in assay [14], -0.611; in the assay with Lefty1 it was -0.255; in assay [16] it was 0.796. Further, the composite Z-score in assay [1] is 0.466 (inactive). Also, the z-score in assay [15] is 1.9; in assay [17], -0.558 (inactive).
On to `Cc1ccc(S[C@]2(C(=O)NCCN3CCOCC3)CC(=O)N(Cc3cc(C(F)(F)F)cc(C(F)(F)F)c3)[C@@H]2c2ccc(CO)cc2)cc1`, for which the composite z-score with Albumin (Bos taurus) was 0.0152; in assay [2], -0.304; in assay [3] it was -0.0846; in assay [4] it was 0.78; in [5] it was 0.244; in assay [6], 0.248. Moreover, the composite z-score was -0.142 in the assay on Sam68 (KHDRBS1); -1.01 in assay [7]; -0.664 in assay [8]; -1.03 in assay [9]; 0.624 in assay [10]; 0.151 in assay [11]. The composite z-score in [12] was -0.899; in assay [13], -1.09; in [14] it was -1.21; in the assay with Lefty1, -1.1; in assay [16] it was -1.54. Further, the composite Z-score in [1] was -0.654 (inactive). Further, the z-score is 1.59 in assay [15] and -0.682 (inactive) in [17].
For the compound `CC(C)C(=C=CC[C@H](O)c1ccc(OCCO)cc1)C[C@H](O)COCc1ccccc1`, the composite z-score is 0.394 with Albumin (Bos taurus); 0.0522 in assay [2]; -0.179 in assay [3]; 0.508 in [4]; 1.43 in assay [5]; 1.04 in assay [6]. For the same compound, the composite z-score in the assay on Sam68 (KHDRBS1) was 1.3; in assay [7] it was 0.433; in assay [8], 0.673; in assay [9], 1.73; in assay [10], 1.18; in [11], -0.0245. Further, the composite z-score in assay [12] turned out to be 0.749; in assay [13] it was 1.31; in assay [14], 1.03; with Lefty1 it was 0.795; in assay [16], 0.325. In addition, in assay [1], the composite Z-score is 0.813 (inactive). For the same compound, the values for the z-score in assay [15] and in [17] were 2.47 and -2.55 (inactive), respectively.
As to `COCCOC(=O)N1C(=O)[C@@]2(c3cc(C#CC4(O)CCCCCC4)ccc31)[C@H](c1ccccc1OCCO)N1[C@H](c3ccccc3)[C@H](c3ccccc3)OC(=O)[C@H]1[C@@H]2C(=O)Nc1nc2ccccc2s1`, the composite z-score with Albumin (Bos taurus) is 0.655; in [2] it was -0.0942; in assay [3] it was -0.0843; in assay [4], 0.53; in [5], 1.16; in assay [6], 0.417. Also, the composite z-score in the assay on Sam68 (KHDRBS1) was found to be 1.16; in assay [7] it was 0.478; in assay [8] it was 1.18; in assay [9], 1.84; in [10], 1.21; in assay [11] it was 0.862. For the same compound, the composite z-score in assay [12] was 0.805; in assay [13], 1.39; in assay [14], 1.16; in the assay with Lefty1, 1.5; in assay [16], 1.14. The composite Z-score in [1] is -0.344 (inactive). Besides, the z-score is -1.56 in assay [15] and -2.53 (inactive) in [17].
